This assay can be described thus: cell-free HIV fusion peptide-binding blockers – biochemical, uHTS, fluorescence dequenching, primary screen (AID 1986). The settings on record: 30 min, stronger effect = higher value.
Where [1] appears, read: measured here: repeat confirmation average inhibition, at 18.6 µM.

About 890 (0.31%) of roughly 290,000 compounds were called active. No stated cut-off is given here; in the data, active means inhibition mostly above about 52% (no sharp cut-off); inactive means mostly below about 76%. The list comes from a sample in which actives are over-represented; it also holds similar structures and randomly drawn compounds.

By inhibition is commonly meant the drop in the measured response relative to a control, in per cent.

For the compound `O=C(CCc1nc2ccccc2[nH]c1=O)N/N=C/c1ccccc1`, for the setting “at 20 µM”, the inhibition was -0.5% (inactive).
For `CN(C)c1cncc(C(=O)O)c1`, the inhibition (at 20 µM) is -0.6% (inactive).
On to `Clc1cccc(CN2CCN(c3nc4nonc4nc3NC3CC3)CC2)c1`, for which, where the note is “at 20 µM”, the inhibition was 3.4% (inactive).
Regarding `COc1ccc(C(=O)/C(C#N)=N/Nc2ccc([N+](=O)[O-])cc2)cc1`, under “at 20 µM”, the inhibition is 5.5% (inactive).
Take `c1ccc(CCn2nnnc2CN2CCc3ccccc32)cc1`: the inhibition (at 20 µM) was 1.1% (inactive).
Same read-out and setting: the figure for `O=C(CSc1nc2scc(-c3ccco3)c2c(=O)n1-c1ccccc1)N1CCOCC1` is 4.2% (inactive).
`COc1ccccc1N1C(=O)C2C(C(=O)c3ccccc3)=NN(c3ccc(C)cc3)C2C1=O` (centres undefined): the inhibition was 85.1% (active) (at 20 µM) and 102% under setting [1].
As for `CC(C)(C)N/N=C/c1c(O)n(-c2ccc(Cl)cn2)c(=O)c2ccccc12`, where the note is “at 20 µM”, the inhibition is 4% (inactive).
For the compound `COc1ccc(NC(=O)c2ccsc2NC(C)=O)cc1`, the inhibition (at 20 µM) is -0.1% (inactive).
As for `COc1cc(N=Cc2c(O)c3ccccc3oc2=O)c(OC)cc1Cl`, the inhibition is 73.9% (active) (at 20 µM) and 196% under setting [1].
With `O=C(O)c1cc(-c2ccc(/C=C3\NC(=O)N(c4ccccc4)C3=O)o2)ccc1Cl`, where the note is “at 20 µM”, the inhibition is 32.2% (inactive).
Same read-out and setting: next, `Cc1cc(-n2nc3ccccc3n2)c(O)c([N+](=O)[O-])c1`: 0.3% (inactive); `c1ccc(C2=Nc3c(ccc4ccccc34)C(c3ccncc3)=NN2)cc1`: -3% (inactive); `Cc1ccc(OCC(=O)N/N=C\c2ccc(-c3cccc(C(=O)O)c3)o2)c(C)c1`: 56.8% (active).
On to `COc1ccccc1/C=C/C=C1\Oc2c(ccc(O)c2CN(C)C)C1=O`, for which the inhibition (at 20 µM) is 146% (inactive).
Same read-out and setting: the figure for `Cc1cc(-n2c(C)cc(C(=O)CSc3ccc4c(c3)OCCO4)c2C)no1` is 2.6% (inactive).
On to `COc1ccc(/C=C2/N=C(c3cccs3)OC2=O)cc1OC(C)C`, for which the inhibition (at 20 µM) is 106% (active) and the inhibition under setting [1] is 100%.
Take `O=C(/C=C/c1ccccc1)Nc1ccc(Cl)cn1`: under “at 20 µM”, the inhibition was 1% (inactive).
Regarding `Oc1ccc(C=Nc2ccc(N3CCOCC3)cc2)c(O)c1`, the inhibition (at 20 µM) is 6.1% (inactive).
As for `CCN1C(=O)/C(=C/N2CCc3ccccc32)SC1=S`, the inhibition reads like this: (at 20 µM) 112% (active); under setting [1], 63%.
For `O=C(O)c1cccc(N2C(=O)/C(=C/c3ccc(SCc4ccc(Cl)cc4)o3)SC2=S)c1`, for the setting “at 20 µM”, the inhibition was 63% (active).
Regarding `COC(=O)c1c(NC(=O)C2COc3ccccc3O2)sc2c1CCN(Cc1ccccc1)C2` (centres undefined), where the note is “at 20 µM”, the inhibition is 3.6% (inactive).
Same read-out and setting: the figure for `CC1=CC(=C(C#N)C#N)c2ccccc2N1C` is 146% (inactive); for `C/C=C(\C)CN1CCN(c2ccccc2F)CC1` it is -0.4% (inactive).
Consider `CCNc1nc(NC(C)C)nc(SCCOC(=O)c2ccccc2)n1`, for which, under “at 20 µM”, the inhibition was 2.3% (inactive).
Consider `S=c1[nH]nc(C2CCCCC2)o1`, for which the inhibition (at 20 µM) is 0.3% (inactive).
On to `COc1ccc(-c2csc(NC(=O)c3ccccc3S(C)(=O)=O)n2)cc1`, for which, under “at 20 µM”, the inhibition was 0.4% (inactive).
The same measure, in the same setting: next, `COc1cc(/C=C(\C#N)C(=O)c2c(C)[nH]c3ccccc23)cc(OC)c1OC`: -1.7% (inactive); `CCCOc1cc(C)c(S(=O)(=O)n2ccc(C)n2)cc1C`: 1% (inactive); `COc1ccc2c(Cl)c(C(=O)N/N=C3\CCCC(=O)C3)sc2c1`: 77.7% (active).
Turning to `FC(F)(F)c1nc2cc3nc4ccccc4[nH]c3cc2n1`, the inhibition (at 20 µM) was 3.4% (inactive).
For `Cc1ccc(NC(=O)c2cc(S(=O)(=O)N3CCOCC3)cn2C)cc1Cl`, where the note is “at 20 µM”, the inhibition was -0.7% (inactive).
Still for that read-out and setting: next, `CCOc1cccc(C2/C(=C(/O)c3ccc4c(c3)CC(C)O4)C(=O)C(=O)N2CCCn2ccnc2)c1` (centres undefined): -2.5% (inactive); `Cc1c(C#N)c(O)[nH]c(=O)c1N=Nc1ccc(S(N)(=O)=O)cc1`: 12% (inactive); `COc1ccc(CCNC2CC(=O)N(CCc3ccccc3)C2=O)cc1` (centres undefined): 0.5% (inactive).
In the case of `O=C(O)C(c1ccccc1)N1C(=O)/C(=C\c2ccc(-c3ccccc3Cl)o2)SC1=S` (centres undefined), the inhibition runs as follows: (at 20 µM) 94.5% (active); under setting [1], 110%.
In the case of `Cc1ccccc1-n1ncc2c1CC(C)(C)CC2NC(=O)CCCN1CCCC1=O` (centres undefined), the inhibition (at 20 µM) was 0.2% (inactive).
For `Cc1cc(C)c(NC(=O)CCCSc2nnc(N)s2)c(C)c1`, the inhibition (at 20 µM) was -0.5% (inactive).
`O=C(O)c1ccc2c(c1)C1C=CCC1C(c1ccncc1)N2` (centres undefined): the inhibition (at 20 µM) is 24.6% (inactive).
On the same count and under the same terms, next, `CC(Oc1ccccc1)C(=O)Nc1oc(-c2ccco2)c(-c2ccco2)c1C#N` (centres undefined): 76.1% (active); `COC(=O)c1cc2ccccc2c(-c2c(OC)c(C(=O)OC)cc3ccccc23)c1OC`: -0.9% (inactive).
Consider `COc1cccc(NC(=O)N2CCC(NC(=O)C(Cc3ccccc3F)NC(C)=O)CC2)c1` (centres undefined), for which, where the note is “at 20 µM”, the inhibition is -0.5% (inactive).
With `Cc1ccc(CNc2ccc3c(c2)OCO3)c(C)c1`, the inhibition (at 20 µM) was 52.3% (active).
As to `CCCc1ccc2oc(C(=O)NCCN3CCCC(O)C3)c(C)c2c1` (centres undefined), the inhibition (at 20 µM) is 0.9% (inactive).
Still for that read-out and setting: next, `Cc1cc[n+](-c2[nH]c(=O)sc2/C=N/N=C(\[O-])c2ccncc2)cc1C`: 0% (inactive); `Cc1ccc(SCCNCc2ccco2)cc1`: 0.3% (inactive).
As for `COc1ccc(CC(=O)Nc2c3c(nn2-c2cccc(Cl)c2)CS(=O)(=O)C3)cc1`, the inhibition (at 20 µM) was -2% (inactive).
Turning to `COC(=O)c1cc(OC)c(OC)cc1NC(=O)c1csc(C)c1`, the inhibition (at 20 µM) is -1.1% (inactive).
On to `Nc1nnc(CC(=O)N/N=C/c2ccc([N+](=O)[O-])cc2)s1`, for which the inhibition (at 20 µM) was -2.4% (inactive).
Turning to `Cc1onc(-c2ccccc2Cl)c1C(=O)N1CCCc2ccccc21`, the inhibition (at 20 µM) was -0.5% (inactive).
For `COc1cc(/C=C2/C(=O)ON=C2c2ccccc2)ccc1O`, the inhibition (at 20 µM) was 10.6% (inactive).
Turning to `COc1ccc(NC(=O)c2cc(Br)ccc2Cl)c([N+](=O)[O-])c1`, under “at 20 µM”, the inhibition was -0.4% (inactive).
Take `CSc1ncc(CN2CCCC(C(=O)c3ccc(C(C)(C)C)cc3)C2)cn1` (centres undefined): where the note is “at 20 µM”, the inhibition was 2.1% (inactive).
In the case of `COc1ccc2c(/C=C/c3cc[n+](C)cc3)c[nH]c2c1`, the inhibition (at 20 µM) was 6.5% (inactive).
On to `O=C(NN=C1CCN(Cc2ccccc2)CC1)c1cc(Br)ccc1O`, for which the inhibition (at 20 µM) was 7.6% (inactive).
As to `O=C(O)CN1C(=O)/C(=C/c2ccc(SCc3ccccc3)o2)SC1=S`, the inhibition by setting is: (at 20 µM) 73.1% (active); under setting [1], 105%.
On to `O=C(CN1CCN(c2ccccc2)CC1)N1CCc2[nH]c3ccccc3c2C1`, for which, for the setting “at 20 µM”, the inhibition was 2% (inactive).
Turning to `O=C(CCCN1C(=O)/C(=C\c2ccco2)SC1=S)Nc1ccc2ccccc2c1`, the inhibition runs as follows: (at 20 µM) 65.1% (inactive); under setting [1], 3%.
As to `O=C(NC(=S)Nc1ccccc1[N+](=O)[O-])c1ccccc1`, the inhibition (at 20 µM) is -2.2% (inactive).
As for `CC1=C(C#N)c2nc(N)c(C#N)c(C)c2/C1=C\c1ccc(-c2ccccc2C(=O)O)o1`, the inhibition (at 20 µM) was 56.8% (active).
Still for that read-out and setting: next, `CCCOc1ccc(-c2nn(-c3ccccc3)cc2/C=C2\SC(=S)N(C3CCS(=O)(=O)C3)C2=O)cc1` (centres undefined): -1.7% (inactive); `Cc1ccc(S(=O)(=O)/N=C2/NC(=O)/C(=C\c3ccco3)S2)cc1`: -3.4% (inactive).

For the origin of these results see PubChem BioAssay AID1986 (Sanford-Burnham Center for Chemical Genomics, 2009).
